# In PubChem BioAssay (NCI):
# Compounds without any hit were thinned out: in the full panel of roughly 83,000, 20% have a hit.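 Treatment: one concentration, 48 hours, 96-well format. Scoring: percent growth, with anything below 10 considered active.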 Values without a mark were called inactive. Active and inactive are the calls of the source.
# Key:
# Assay in all cases: NCI-60 one-dose screen, 48 h (100 = growth as untreated, 0 = no growth, -100 = all killed)
# Conditions in all cases: 10 µM unless noted
# DU-145 prostate = test system: DU-145 prostate
# K-562 leukemia = test system: K-562 leukemia
# MALME-3M melanoma = test system: MALME-3M melanoma
# MDA-MB-231 breast = test system: MDA-MB-231 breast
# RXF 393 renal = test system: RXF 393 renal
# SF-268 CNS = test system: SF-268 CNS
# SF-295 CNS = test system: SF-295 CNS
# SF-539 CNS = test system: SF-539 CNS
# UACC-257 melanoma = test system: UACC-257 melanoma
# M14 melanoma = test system: M14 melanoma
SMILES,growth (DU-145 prostate),growth (K-562 leukemia),growth (MALME-3M melanoma),growth (MDA-MB-231 breast),growth (RXF 393 renal),growth (SF-268 CNS),growth (SF-295 CNS),growth (SF-539 CNS),growth (UACC-257 melanoma),growth (M14 melanoma)
CCC(C)(C)c1ccc(OCCCCCCN2CCNCC2)cc1,49.3%,-29% (active),72%,78.5%,35.9%,78.5%,84.4%,61.4%,75.9%,65.5%
O=C(Nc1ccc(-n2cc(-c3ccncc3)c(-c3ccc(Cl)c(O)c3)n2)cc1)c1ccc(Cl)c(C(F)(F)F)c1,26.4%,2.13% (active),-26.6% (active),-33.5% (active),-66.3% (active),28.6%,-63.4% (active),-32.4% (active),31.4%,-79.4% (active)
CC[C@H](Nc1ncnc2nc[nH]c12)c1nc2cccc(NCc3ccc(C(=O)NO)o3)c2c(=O)n1-c1ccccc1,101%,102%,77.1%,113%,110%,84.1%,102%,100%,102%,103%
Cc1ccc(C(C)C)c(OCc2ccc(C(=O)N/N=C/c3cccc(O)c3O)cc2)c1,33.6%,4.92% (active),29.6%,41.1%,48.3%,25.6%,36.1%,26%,58.8%,18.1%
O=C(Nc1ccc(-n2cc(-c3ccncc3)c(-c3ccc(Cl)c(O)c3)n2)cc1)Nc1ccc(Cl)c(C(F)(F)F)c1,23.2%,8.1% (active),-13.6% (active),-24.8% (active),-47.8% (active),23.3%,-44.5% (active),2.77% (active),-9.1% (active),-58.6% (active)
C#CCCCCCCC[C@@H]1OC(=O)[C@H]([C@@H](C)CC)NC(=O)[C@@H]([C@@H](C)CC)NC(=O)CC(=O)[C@@H]1C,106%,92.5%,94.7%,85.7%,101%,94.8%,98.6%,96.2%,121%,93.3%
CCCNC(=O)Oc1ccc(/C(=C(/CC)Cc2ccccc2)c2ccc(OCCN(CC)CC)cc2)cc1,86.1%,-31.9% (active),79.6%,60.8%,66.8%,71.4%,97.8%,89.7%,82.6%,-35.3% (active)
Clc1ccc(N/N=C(\c2ccccc2)c2ccccn2)nc1,22.7%,7.96% (active),20%,37%,24.6%,10.5%,1.66% (active),-0.842% (active),-7.64% (active),-6.53% (active)
CCCCCCCCCc1cc[n+](CC(=O)c2ccc([N+](=O)[O-])cc2)cc1,23.7%,-4.43% (active),-34.9% (active),-76.7% (active),32.5%,29.6%,9.4% (active),-87.5% (active),0.0548% (active),-67.3% (active)
C=CC1CN2CCC1CC2C(O)c1ccnc2ccc(OC)cc12 (stereo not given),127%,106%,95.6%,96.7%,97%,103%,91.6%,98.3%,106%,98.9%
CCCCCCCCCCCCCCCCNC(=O)Nc1ccc(C)c(NC(=O)NCCCCCCCCCCCCCCCC)c1,112%,105%,89.8%,89.9%,108%,114%,114%,110%,105%,108%
Cc1ccc(NCc2cn(-c3ccc(C(=O)O)cc3)nc2-c2ccc(C(=O)O)cc2)cc1,100%,102%,93.1%,108%,121%,92.8%,103%,101%,97.6%,99.3%
Oc1ccc([S+](c2ccc(O)cc2)c2ccc(O)cc2)cc1,120%,94.7%,106%,117%,94.6%,114%,96%,98.9%,98.4%,105%
COC(=O)c1ccc2[nH]c(O)c(C(=Nc3ccc(N(C)C(=O)CN4CCN(C)CC4)cc3)c3ccc(C)cc3)c2c1,-14.2% (active),-32.9% (active),-94.6% (active),-22.9% (active),-98.2% (active),5.16% (active),1.13% (active),-96.1% (active),-59.4% (active),-83.7% (active)
COc1cc(-c2c3c(cn2CCN2CCCCC2)-c2oncc2CC3)cc(OC)c1OC,109%,108%,110%,109%,100%,94.7%,97.6%,94%,109%,105%
CCCCCCCCCCCCc1ccc([N+](CC)(CC)CC)cc1,58.8%,16.3%,-11.1% (active),41.7%,45.8%,47.8%,48.9%,58.7%,13.6%,32.5%
CCC(C)C1NC(=O)C(CCCCN)NC(=O)C(CCCCN)NC(=O)C(CC(C)C)NC(=O)C(CCCCN)NC(=O)C(C(C)CC)NC(=O)C(C(C)C)NC(=O)C(C(C)CC)NC(=O)C(CCCCN)NC(=O)C(CCCCN)NC(=O)C(C)NC(=O)C(CCCCN)NC(=O)C(CC(C)C)NC1=O (stereo not given),25.5%,9.18% (active),9.48% (active),-0.123% (active),45.2%,19.5%,27.4%,67.5%,7.94% (active),22.2%
COC(=O)C(N)CC(C)C (stereo not given),101%,88.8%,95.2%,-50.4% (active),98.2%,96.8%,109%,112%,102%,92.6%
O=C(NCCCl)Nc1nccnc1OCc1ccc(F)cc1,114%,99.4%,148%,87.6%,109%,99.2%,99.2%,109%,109%,95.3%
Cc1cc2c(-c3nc4ccccc4[nH]3)c(O)c(O)cc2c(O)c1-c1c(C)cc2c(-c3nc4ccccc4[nH]3)c(O)c(O)cc2c1O,16.6%,6.02% (active),-6.72% (active),23.3%,-8.07% (active),6.93% (active),-17.5% (active),-24.5% (active),-3.19% (active),-3.53% (active)
O=C(/C=C\c1ccccc1Cl)c1ccccc1,101%,102%,98.9%,91.7%,89.7%,93.4%,75.2%,103%,119%,101%
COc1cc(-c2nn(-c3ccc(NC(=O)c4cc(Cl)cc(Cl)c4)cc3)cc2-c2ccncc2)ccc1Cl,96.9%,23.4%,104%,80.9%,-17.1% (active),76.9%,-1.01% (active),60.2%,102%,62.9%
CCc1c(C)c2ccc(OCC(=O)N=Nc3c(O)[nH]c4ccccc34)c(C)c2oc1=O,7.92% (active),4.73% (active),42.5%,0.841% (active),35.7%,18.4%,-9.71% (active),85%,28.2%,3.57% (active)
COc1ccc(C(=O)N2N=C(c3ccc(Br)cc3)CC2c2cn(-c3ccccc3)nc2-c2ccccc2)cc1 (stereo not given),47.2%,43.4%,73.1%,61.3%,82.4%,71.9%,70.9%,92.4%,79.6%,39.1%
